# Results: PubChem BioAssay (NCATS)
# Records with an inconclusive call do not appear. Entries that show only a call come without a potency. The source made the active and inactive calls. The call rests on the fitted dose curve; in most records, active means well fitted curve in the direction sought with a large enough effect; inconclusive means small, poorly fitted or top-dose-only effect, or another doubt; inactive means no such curve, though single readings can be large; an effect the other way counts as inactive or inconclusive.
# Assays:
# [1] = system: Nanoluciferase (engineered Oplophorus gracilirostris luciferase); assay: Primary Nanoluciferase (NLuc) qHTS assay for identification of artifact compounds. (AID 1845222); details: NLuc-conditioned medium, Nano-Glo luminescence, 5 min; series mostly up to 54.1 µM
# In short: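 Luminescence read-out of secreted NLuc in S16 cell conditioned medium (1:55); compounds tested with 15 min RT preincubation, then Nano-Glo substrate 1:100, 5 min. % inhibition vs no-enzyme and DMSO controls, 4-parameter Hill fit.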
# [2] = Primary redox qHTS assay for identification of artifact compounds. (AID 1845223); details: Amplex Red/HRP redox cycling with DTT, fluorescence; series mostly up to 53.8 µM
# In short: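 Amplex Red (25 uM) and HRP (250 mU/mL) in HBSS, with compounds for 15 min, then 250 uM DTT for 30 min, room temperature, dark. Fluorescence 525/598 nm read; normalized to DMSO and 10 uM DA3003; Hill fit.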
SMILES,Potency [1],Potency [2]
CC(C)(O)C1CC=C(C(=O)OC[C@H]2O[C@@H](Oc3cc(C(=O)O)cc(O)c3O)[C@H](O)[C@@H](O)[C@@H]2O)CC1 (stereo partly specified),inactive,inactive
C=C(C(=O)O)C1CC(OC(=O)CC(C)CC)C2(C)CCCC(=C)C2C1 (stereo unspecified),inactive,inactive
CC1C(=O)OCC2=CC[N+]3([O-])CCC(OC(=O)C(C)(O)C1(C)O)C23 (stereo unspecified),inactive,inactive
COC(=O)[C@]1(Cc2ccc(O)c(CC=C(C)C)c2)OC(=O)C(O)=C1c1ccc(O)cc1,inactive,inactive
C=Cc1cc2oc(-c3ccc(O)c(F)c3)nc2cc1O,inactive,inactive
CC1=CC2=C(C)C(=O)[C@](C)(O)[C@H](O)C2=CO1,inactive,inactive
COC(=O)C1=COC(O[C@@H]2O[C@H](CO)[C@@H](O)[C@H](O)[C@H]2O)C2C(C)C(=O)CC12 (stereo partly specified),inactive,inactive
COC1OC(OC)C(O)(CCC2(C)C(C)CCC3(C)C2CC(O)C(O)C32CO2)C1O (stereo unspecified),inactive,inactive
Cc1ccc(C)c(NC(=O)CNS(=O)(=O)c2ccc3[nH]c(=O)oc3c2)c1,inactive,inactive
C[C@H]1[C@@H](O)[C@H](O)C2[C@]3(C)C([C@@H](O)[C@H]4OC(=O)[C@@H]1[C@@]24C)[C@](C)(O)C=C[C@H]3O[C@@H]1O[C@H](CO)[C@@H](O)[C@H](O)[C@H]1O (stereo partly specified),inactive,inactive
COc1ccc(CC(=O)NCc2ccccc2-c2ccccc2C(=O)NCCc2cccnc2)cc1,inactive,inactive
C/C(=C\C(=O)C(C)C1CCC2C3=C(CCC21C)C1(C)CCC(=O)C(C)(C)C1(O)CC3)C(C)(C)O (stereo unspecified),inactive,inactive
CC(C)C[C@H](NC(=O)[C@@H]1O[C@H]1C(=O)O)C(=O)NCCCCN=C(N)N,inactive,inactive
CCC(C)C(N)C(=O)NCCN1CCOCC1 (stereo unspecified),inactive,inactive
COC(=O)c1ccc(OC)cc1O[C@@H]1O[C@H](CO[C@@H]2OC[C@@H](O)[C@H](O)[C@H]2O)[C@@H](O)[C@H](O)[C@H]1O,inactive,inactive
COc1ccc2c(c1)N1C(=O)C[C@@]34C=CC[N@+]5([O-])CC[C@H]2[C@H](CC3)[C@@]145,inactive,inactive

SMILES,Potency [1],Potency [2]
NC(N)=NCCC[C@H](NC(=O)c1sccc1NS(=O)(=O)c1cccc2nsnc12)C(=O)O,inactive,inactive
NC1Nc2ccccc2C1(N)CC1NC(=O)C(Cc2ccccc2)NC(=O)C(Cc2ccccc2)NC1=O (stereo unspecified),inactive,inactive
O=C(O)Cc1cn([C@@H]2OC[C@@H](O[C@@H]3O[C@H](CO)[C@@H](O)[C@H](O)[C@H]3O)[C@H](O)[C@H]2O[C@@H]2O[C@H](CO)[C@@H](O)[C@H](O)[C@H]2O)c2ccccc12,inactive,inactive
CCc1cccc2c3c([nH]c12)[C@@](CC)(CC(=O)O)OCC3,inactive,inactive
O=C(O)CCc1cccc(O)c1O[C@@H]1O[C@H](CO)[C@@H](O)[C@H](O)[C@H]1O,inactive,inactive
C/C=C(\C)C(=O)OCC1OC(OC2OC(CO)C(O)C(O)C2O)C(O)C(O)C1O (stereo unspecified),inactive,inactive
O=C(/C=C/c1ccc(O)cc1)OC[C@H]1O[C@@H](O/C(=C\c2ccccc2)C(=O)O)[C@H](O)[C@@H](O)[C@@H]1O,inactive,inactive
C=CCc1cc(OC)c(OC(C)C(O)c2ccc(O)c(OC)c2)c(OC)c1 (stereo unspecified),inactive,inactive
O=C(O[C@H]1[C@H](Oc2ccc(O)cc2CO)O[C@H](CO)[C@@H](O)[C@@H]1O)c1ccccc1,inactive,inactive
COc1cc(C(O)C2COC(c3ccc(OC4OC(CO)C(O)C(O)C4O)c(OC)c3)C2CO)ccc1O (stereo unspecified),inactive,inactive
Cc1c(NC(=O)N2CCOCC2)ccc2c1c1ccccc1n2C(C)C,inactive,inactive
COC(=O)[C@H](O)[C@H]1C(C)(C)[C@H](OC(C)=O)[C@@]2(O)C(=O)[C@]1(C)C1CC[C@]3(C)C(CC(=O)O[C@H]3c3ccoc3)[C@]13O[C@@H]32 (stereo partly specified),,inactive
C/C(=C\CCC(C)(C)O)CCO[C@@H]1O[C@H](CO[C@@H]2O[C@@H](C)[C@H](O)[C@@H](O)[C@H]2O)[C@@H](O)[C@H](O)[C@H]1O,inactive,inactive
OCC1=C[C@@H](O)[C@@H]2C=CO[C@@H](O[C@@H]3O[C@H](CO)[C@@H](O)[C@H](O)[C@H]3O)[C@H]12,inactive,inactive
Cc1c(O)cc2c(c1O)COC1(O)CCCOC21 (stereo unspecified),inactive,inactive
